We go through nine compounds from PubChem BioAssay (NCI).

This is part of a sample that, as a whole, favours compounds with a hit. Of some 83,000 tested, about 20% had one in any assay.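 In brief: 96-well plates, 48 h treatment, single concentration, percent growth endpoint.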 Values without a mark were called inactive. Activity calls are given as the source filed them. How the source made its calls: active means growth percent below 10; inactive means the rest.

Test systems include HCT-15 colon; HT29 colon; SNB-19 CNS; U251 CNS; PC-3 prostate; SK-MEL-5 melanoma; UACC-62 melanoma; LOX IMVI melanoma; SK-MEL-28 melanoma; SK-MEL-2 melanoma; EKVX NSCLC; SN12C renal; UO-31 renal; TK-10 renal; ACHN renal; CAKI-1 renal; CCRF-CEM leukemia; MOLT-4 leukemia; SNB-75 CNS; A498 renal.
Experiment in all cases: NCI-60 one-dose screen, 48 h (100 = growth as untreated, 0 = no growth, -100 = all killed)
Holding throughout (details): 10 µM unless noted

Take `N/C(=N\C(N)=N\c1nc2ccccc2s1)c1ccnc(Br)c1`: the growth in the experiment with HCT-15 colon is 19.6%; in the experiment on HT29 colon, 10.2%; in the experiment on SNB-19 CNS it was 39.1%; with U251 CNS, 26.3%; in the experiment with PC-3 prostate, 35.3%; in the experiment with SK-MEL-5 melanoma, 27.1%. Besides, the growth is 27.7% with UACC-62 melanoma; 33.8% in the experiment with LOX IMVI melanoma; 57.2% with SK-MEL-28 melanoma; 7.48% (active) with SK-MEL-2 melanoma; 82.6% in the experiment on EKVX NSCLC; 40.5% in the experiment with SN12C renal. Further, the growth was 33.1% with UO-31 renal; 82.2% in the experiment on TK-10 renal; 27.6% with ACHN renal; 25.4% with CAKI-1 renal; 21.3% with CCRF-CEM leukemia; 34% with MOLT-4 leukemia.

`Cc1cccc(C)c1N=c1oc2ccc(Cl)cc2nc1-c1ccccc1O`: the growth with HCT-15 colon was 89.4%; with SNB-75 CNS, 87.3%; with SNB-19 CNS, 109%; with U251 CNS it was 94.4%; in the experiment on PC-3 prostate, 88.6%; in the experiment on SK-MEL-5 melanoma, 91.3%. The growth in the experiment with UACC-62 melanoma was 81.3%; in the experiment with LOX IMVI melanoma, 87.9%; with SK-MEL-28 melanoma, 93.4%; in the experiment on SK-MEL-2 melanoma, 85.7%; in the experiment with EKVX NSCLC, 78.8%; in the experiment on SN12C renal, 86.9%. Also, the growth in the experiment on UO-31 renal is 76.8%; in the experiment on TK-10 renal, 101%; with ACHN renal it was 90.7%; in the experiment with CAKI-1 renal, 90.4%; in the experiment with A498 renal it was 95.3%.

As for `CCCCOc1ccc(/C(C)=N/Nc2cc(C)nc3ccc(Br)cc23)cc1`, the growth in the experiment on HCT-15 colon was 7.75% (active); in the experiment on HT29 colon it was 45.1%; with SNB-19 CNS it was 91.9%; with U251 CNS, 31.9%; in the experiment with PC-3 prostate it was 80.3%; in the experiment on SK-MEL-5 melanoma, 96.7%. For the same compound, the growth was 98.5% with UACC-62 melanoma; 33.9% with LOX IMVI melanoma; 106% with SK-MEL-28 melanoma; 108% with SK-MEL-2 melanoma; 88.2% in the experiment on EKVX NSCLC; 82.5% in the experiment on SN12C renal. In addition, the growth with UO-31 renal was 67.7%; with TK-10 renal it was 112%; in the experiment with ACHN renal, 103%; in the experiment on CAKI-1 renal, 82.9%; in the experiment on CCRF-CEM leukemia it was 64.6%; in the experiment on MOLT-4 leukemia, 83.5%.

As for `O=S(=O)(NCCNc1nccc(-c2c(-c3cccc(O)c3)nc3occn23)n1)c1ccc(Cl)cc1`, the growth is 113% with HCT-15 colon; 62.9% in the experiment with HT29 colon; 109% with SNB-75 CNS; 118% with SNB-19 CNS; 110% with U251 CNS; 96.5% in the experiment on PC-3 prostate. The growth with SK-MEL-5 melanoma is 52.2%; in the experiment with UACC-62 melanoma, 19.2%; with SK-MEL-2 melanoma, 83.4%; in the experiment on EKVX NSCLC, 125%; in the experiment on SN12C renal, 100%; in the experiment on UO-31 renal, 110%. The growth with TK-10 renal was 143%; with ACHN renal it was 98.5%; in the experiment with CAKI-1 renal it was 79.6%; in the experiment on CCRF-CEM leukemia it was 106%; in the experiment on MOLT-4 leukemia, 103%.

Turning to `CCOC(=O)C1=C(CCl)NC(=O)NC1c1ccc2c(c1)OCO2` (centres undefined), the growth is 3.53% (active) in the experiment on HCT-15 colon; 6.92% (active) in the experiment on HT29 colon; 64.4% with SNB-19 CNS; 18.5% with U251 CNS; 53.9% in the experiment with PC-3 prostate; 9.17% (active) in the experiment with SK-MEL-5 melanoma. In addition, the growth with UACC-62 melanoma was 31.4%; with LOX IMVI melanoma, 21%; with SK-MEL-28 melanoma, 45.6%; in the experiment with SK-MEL-2 melanoma it was 69.5%; in the experiment on EKVX NSCLC, 52.7%; in the experiment with SN12C renal, 20.1%. Further, the growth was 56.9% with UO-31 renal; 57.3% in the experiment with TK-10 renal; 31% in the experiment on ACHN renal; 47% in the experiment on CAKI-1 renal; 98% with A498 renal; 10.8% with CCRF-CEM leukemia. For the same compound, the growth in the experiment on MOLT-4 leukemia is 37.7%.

For the compound `CCCCCCCC(=O)OCC/C=C/C1OC1C1OC(=O)/C=C\C=C\C(=O)N(C(C)=O)C(=O)/C=C(/C)CCC2OC2C1OC(=O)NC(C)=O` (centres undefined), the growth is 84.1% in the experiment with HCT-15 colon; 50.8% in the experiment with HT29 colon; 79.3% in the experiment on SNB-75 CNS; 179% in the experiment on SNB-19 CNS; 69.8% with U251 CNS; 84.5% in the experiment on PC-3 prostate. The growth was 67.5% in the experiment with SK-MEL-5 melanoma; 68% in the experiment on UACC-62 melanoma; 87.1% with SK-MEL-28 melanoma; 89.8% in the experiment on SK-MEL-2 melanoma; 63.2% with SN12C renal; 69% in the experiment with UO-31 renal. Besides, the growth with TK-10 renal is 37.5%; in the experiment on ACHN renal it was 29.2%; in the experiment with CAKI-1 renal, 71%; with A498 renal, 90.7%.

Turning to `CCCCCCNC(=O)Nc1ccc2cc3ccc(NC(=O)NCCCCCC)cc3nc2c1`, the growth with HCT-15 colon was 88.7%; in the experiment with HT29 colon, 20.2%; in the experiment with SNB-19 CNS it was -47.9% (active); in the experiment with U251 CNS, -89.1% (active); in the experiment on PC-3 prostate it was 21.5%; in the experiment with SK-MEL-5 melanoma, 3.38% (active). The growth is -79% (active) in the experiment with UACC-62 melanoma; -79.7% (active) in the experiment with LOX IMVI melanoma; -65.4% (active) in the experiment with SK-MEL-28 melanoma; 11.3% with SK-MEL-2 melanoma; 48.7% in the experiment with EKVX NSCLC; -72.7% (active) in the experiment with SN12C renal. For the same compound, the growth was 94.2% in the experiment on UO-31 renal; 97.8% in the experiment with TK-10 renal; 96.7% in the experiment on ACHN renal; 71.4% in the experiment with CAKI-1 renal; 0.631% (active) in the experiment on CCRF-CEM leukemia; -45% (active) with MOLT-4 leukemia.

For the compound `CC(=O)[C@@H]1CC[C@]2(CO)CC[C@]3(C)[C@H](CC[C@@H]4[C@@]5(C)CCCNC(C)(C)[C@@H]5CC[C@]43C)[C@@H]12`, the growth with HCT-15 colon is 81.5%; with HT29 colon, 68.1%; with SNB-75 CNS, 86%; in the experiment with SNB-19 CNS, 99.1%; in the experiment on U251 CNS, 108%; in the experiment on PC-3 prostate, 86%. Besides, the growth was 92.7% with SK-MEL-5 melanoma; 94.7% in the experiment with UACC-62 melanoma; 105% in the experiment with SK-MEL-2 melanoma; 95.4% with EKVX NSCLC; 91.2% in the experiment with SN12C renal; 84.4% in the experiment with UO-31 renal. Besides, the growth was 110% in the experiment on TK-10 renal; 107% with ACHN renal; 97.1% in the experiment on CAKI-1 renal; 95.3% with A498 renal; 103% in the experiment on CCRF-CEM leukemia; 95.3% in the experiment on MOLT-4 leukemia.

For the compound `O=C1NN(C(=O)c2ccccc2)C(c2ccc(Cl)c(Cl)c2)=C/C1=C\c1ccc([N+](=O)[O-])cc1`, the growth with HCT-15 colon is 71.8%; with HT29 colon, 101%; in the experiment with SNB-19 CNS, 58.7%; in the experiment with U251 CNS it was 69.7%; in the experiment with PC-3 prostate, 46.7%; in the experiment on SK-MEL-5 melanoma, 86.8%. Further, the growth was 70.3% with UACC-62 melanoma; 86.9% in the experiment with LOX IMVI melanoma; 111% in the experiment with SK-MEL-28 melanoma; 100% in the experiment with SK-MEL-2 melanoma; 88.3% with EKVX NSCLC; 92.3% in the experiment with SN12C renal. Further, the growth in the experiment on UO-31 renal is 61.9%; in the experiment with TK-10 renal, 106%; in the experiment on ACHN renal, 90.3%; with CAKI-1 renal, 77.1%; in the experiment with A498 renal, 80.4%; in the experiment with CCRF-CEM leukemia, 88.5%.
